Bioassay records: PubChem BioAssay, National Center for Advancing Translational Sciences (NCATS)
An excerpt weighted towards active compounds, which were near 4% of everything screened.
GRP78 ERSR act – induces the endoplasmic reticulum stress response in human glioma cells. U87-MG GRP78 promoter luciferase reporter, 16 h. Potency, µM, hits mostly activators. actives 0.02% (n = 420,000). AID 602332; active means well fitted activation curve with a large enough effect; further: series mostly up to about 76 µM; nearly all actives have a fitted effect of over 35% in size
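ERSR induction read as luciferase luminescence (Bright-Glo, 10 min at room temperature) in stably transfected human U87-MG glioma cells exposed to compounds for 16 h, using GRP78 as sensor.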
D1 agonist – activates the human D1 dopamine receptor; P21728; activation, % at 2 µM; actives 1% (n = 360,000); HEK293 T-REx D1 cells, calcium flux, agonist mode
Target sequence (P21728 whole entry, looked up): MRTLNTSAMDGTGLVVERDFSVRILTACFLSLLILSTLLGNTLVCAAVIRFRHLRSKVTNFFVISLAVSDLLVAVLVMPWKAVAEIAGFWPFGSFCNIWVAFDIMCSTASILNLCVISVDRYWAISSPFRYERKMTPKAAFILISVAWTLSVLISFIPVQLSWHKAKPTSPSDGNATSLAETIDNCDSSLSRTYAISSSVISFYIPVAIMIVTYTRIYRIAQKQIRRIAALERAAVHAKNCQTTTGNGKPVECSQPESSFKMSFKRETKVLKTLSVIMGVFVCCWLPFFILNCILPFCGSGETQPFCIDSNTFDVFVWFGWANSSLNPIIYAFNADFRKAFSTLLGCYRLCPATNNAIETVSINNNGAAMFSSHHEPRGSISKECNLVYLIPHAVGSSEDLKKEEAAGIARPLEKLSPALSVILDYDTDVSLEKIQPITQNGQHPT
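Inducible HEK293 T-REx D1 cells, force-coupled to calcium signalling, were plated at 4000 cells/well with tetracycline and held overnight at 30 C. After no-wash calcium dye loading, compound-evoked calcium rise over 180 s flagged agonists.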
D1 potentiator – enhances dopamine response at the human D1 receptor; P21728; HEK293 TREx D1 cells, calcium flux, dopamine EC20 potentiation; potentiation, % at 10 µM; actives 0.036% (n = 360,000); in the data active means potentiation above about 30%
TRHR enhancer – TRH receptor (human) allosteric enhancement; actives 0.66% (n = 360,000); TRHR cells, fluo-8 calcium fluorescence, EC20 TRH enhancement; enhancement, % at 2 µM; AID 493056; in the data active means enhancement above about 30%
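TRHR-expressing cells loaded with fluo-8 calcium dye were read kinetically (ex 480/em 530) during compound addition, then stimulated with an EC20 of TRH (10 nM final). Enhancement of the Gq-mediated intracellular calcium response was scored.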
TRHR agonist – TRH receptor (human) agonism. activation, % at 2 µM. TRHR cells, calcium flux fluo-8, FDSS agonist mode. P34981. actives 0.18% (n = 360,000)
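TRHR-expressing cells, plated overnight in medium with 10% serum, were loaded with fluo-8 calcium dye at room temperature. After a 10 s baseline, library compound was pin-added and calcium release was recorded kinetically (ex 480/em 530) as agonist response.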
D1 antagonist – antagonists of human D1 dopamine receptor; P21728; HEK293 TREx D1 cells, calcium flux, dopamine EC80; hits give low values; activity change, negative = inhibition, % at 10 µM; actives 3.2% (n = 360,000); in the data active means activity change below about -30%
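Compound effects on dopamine-evoked calcium signalling were measured in tetracycline-induced HEK293 Trex D1 cells. Dopamine at EC80 followed a 180 s compound pre-read, and fluorescence was tracked kinetically for 180 s more.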
Hits are given with their value; – = inactive; · = not tested or not shown; ! = repeats disagree. Unless noted, no stated cut-off is given here; in the data, active means activation above about 30%; inactive means the rest.

SMILES	GRP78 ERSR act	D1 agonist	D1 potentiator	TRHR enhancer	TRHR agonist	D1 antagonist
COC(=O)NC(=S)Nc1ccc(Oc2ccc(Cl)cc2)c(Cl)c1	–	–	–	–	–	-35
COc1cc(CNC(C)(C)CO)cc(Br)c1OCc1ccc(Cl)cc1Cl	–	–	–	–	–	–
O=C(CC(Cl)(Cl)Cl)N1CCN(/[N+]([O-])=N/Oc2ccc([N+](=O)[O-])cc2[N+](=O)[O-])CC1	–	·	·	·	·	·
Cc1ccccc1-c1nnc(-c2ccc(Cl)cc2)o1	–	–	–	–	–	–
COc1cc(C(=S)N2CCN(c3cccc(Cl)c3)CC2)ccc1O	–	–	–	–	–	-31.0
CC(C(=O)NC(C)(C)C)N1C(=O)c2cccc3cccc(c23)C1=O (stereo not given)	–	–	–	–	–	-71
CC(=O)NCC(=O)NCC1Cc2cc(C)cc(-c3ccccn3)c2O1 (stereo not given)	–	·	·	·	·	·
CCCS(=O)(=O)c1nc(S(=O)(=O)c2ccc(C)cc2)c(NCCCN2CCOCC2)s1	–	–	–	–	–	-31.6
CCC1=NN(C(=O)Cc2ccc([N+](=O)[O-])cc2)C(O)(C(F)(F)F)C1 (stereo not given)	–	33	–	–	–	–
NC(N)=NCCC[C@@H](N)C(=O)NCC(=O)N[C@@H](CC(=O)O)C(=O)N[C@@H](Cc1c[nH]c2ccccc12)C(=O)O	–	·	·	·	·	·
Cc1cccc(NC(=O)c2ccc3[nH]c(C)cc(=O)c3c2)c1	–	–	–	–	–	–
O=C(NN1C(=O)/C(=C/c2ccc(O)cc2)SC1=S)c1ccccc1O	–	67	–	–	–	–
Fc1ccc(/C=C\c2nccc3c2[nH]c2ccccc23)cc1	–	–	–	–	–	–
c1ccc(-c2ccc(OCCCNC3CCCC3)cc2)cc1	–	41	–	–	–	-37
COc1ccc(NC(=O)C(c2ccc(Cl)cc2)C(C)C)cn1 (stereo not given)	–	38.5	–	–	–	–
COC(=O)CNC(=O)C1CCC(CNS(=O)(=O)c2cccc3nsnc23)CC1 (stereo not given)	–	–	–	–	–	-33.3
CN(C)C(=O)CSc1nnc(CCNC(=O)OC(C)(C)C)o1	–	–	–	–	–	-33
C=CCNc1ncnc2c1[nH]c1ccc(Cl)cc12	–	35	–	–	–	·
O=C(COCc1cc(-c2ccc(F)cc2)on1)Nc1cc(Cl)ccc1O	–	–	–	–	–	-37
COc1ccc(OC)c(/C=C2\SC(=S)N(C(C(=O)O)c3ccccc3)C2=O)c1 (stereo not given)	–	35.1	–	–	–	–
COc1ccc(OCCSc2nnc(Cc3cccc4ccccc34)n2N)cc1	–	–	–	–	–	–
Cc1ccc(N2C(=O)/C(=C\c3ccc(C(C)C)cc3)N=C2SC2CCOC2=O)cc1 (stereo not given)	–	–	–	–	–	-38
CCOC(=O)N1CCC(Nc2c(NCCCOC)c(=O)c2=O)CC1	–	–	–	–	–	-34
O=C(Cn1cc2ccccc2n1)N1CCOc2ccc(C(O)C3CCCCC3)cc2C1 (stereo not given)	–	·	·	·	·	·
NC(=O)C1CCN(c2nc(C3CC3)nc3c2nnn3Cc2ccccc2)CC1	–	–	–	30.3	–	–
SMILES	GRP78 ERSR act	D1 agonist	D1 potentiator	TRHR enhancer	TRHR agonist	D1 antagonist
OC1(c2cccnc2)CCN(Cc2ccc3c(c2)CN(Cc2cc4ccccc4s2)CCO3)CC1	–	·	·	·	·	·
CC1(C)Cc2nc3sc4c(N(CCO)CCO)ncnc4c3cc2CO1	–	–	–	–	–	–
CC(C)CCNC(=O)C1CCN(S(=O)(=O)c2ccc(-n3cnnn3)cc2)CC1	–	–	–	–	–	–
CC(C)Cc1ccc(C(C)C(=O)Nc2cccnc2)cc1 (stereo not given)	–	75	–	–	–	-51
CCc1ccccc1NC(=O)c1nnn(CC(=O)Nc2ccccc2C)c1N	–	·	·	·	·	·
Cc1ccc2oc(-c3ccc(C)c(NC(=O)COc4ccc(Cl)cc4C)c3)nc2c1	–	·	·	·	·	·
Cc1ccc(S(=O)(=O)N(C)CCCC(=O)Nc2ccncc2)cc1	–	–	·	–	–	-35
CN(C)c1ccc(/C=C2\C(Cl)=Cc3ccccc32)cc1	–	·	·	·	·	·
Cc1ccc(C2C(/C=C3/SC(=S)NC3=O)=C(c3cccs3)Oc3ccccc32)cc1 (stereo not given)	–	–	–	–	–	–
O=C(CCNS(=O)(=O)c1cccs1)Nc1ccccc1F	–	–	–	–	–	–
CCc1ccc(Nc2sc(C(=O)c3ccc(F)cc3)c(N)c2S(=O)(=O)c2ccccc2)cc1	–	–	–	–	–	–
CC1=NN(C(=O)Cc2ccc([N+](=O)[O-])cc2)C(O)(C(F)(F)C(F)(F)F)C1 (stereo not given)	–	–	–	–	–	–
S=C(Nc1ccc2nsnc2c1)N1CCCCCC1	–	–	–	–	–	–
CC(C)(C)c1ccc(S(=O)(=O)NC(Cc2ccccc2)C(=O)O)cc1 (stereo not given)	–	–	–	–	–	-32
Cc1ccc(C)n1-c1c(C(=O)NCCCN2CCN(c3ccc(F)cc3)CC2)sc2ncccc12	–	–	–	–	–	-56.3
COc1ccc(CNC(=O)c2cnc(N3CCCC3)nc2C)cc1	·	–	–	–	–	-44
Cc1ccc(CC(=O)Nc2cccc([N+](=O)[O-])c2)cc1	–	–	–	–	–	–
Cc1nc(Nc2ccccc2)sc1C(=O)c1ccc(F)cc1	–	–	–	–	–	–
C=CCC(Nc1ccccc1)c1ccc(OC)c(OC)c1 (stereo not given)	·	–	–	–	–	-40.3
NS(=O)(=O)c1ccc(NC(=O)Nc2cccc(Cl)c2)cc1	–	–	–	–	–	-32
CN(C)CCNC(=O)c1cccc(-c2cc(NC=O)c3ncc(-c4cccc(C(F)(F)F)c4)n3c2)c1	–	·	·	·	·	·
S=C(Nc1ccccc1)N1CCN(c2ccccn2)CC1	–	–	–	–	–	–
COc1ccc(/C(N)=N/OC(=O)CCc2ccccc2)cc1OC	–	–	–	–	–	-30.7
Cc1cc(Nc2ccc(C(C)C)cc2)nc(-n2nc(C)cc2C)n1	–	–	–	–	–	–
OC(COc1ccc(F)cc1Cl)CN1CCC(Cc2ccccc2)CC1 (stereo not given)	–	61	–	–	–	-72
